IL-1B inflam inh = inhibitors of inflammasome signaling (IL-1 beta secretion); THP-1 LPS/ATP IL-1B secretion, AlphaLISA, 16 h; stronger effect = lower value; activity change, % at 57.5 µM; 360,000 compounds, 4.7% hits; in the data active = activity change below about -50%; inconclusive = mostly about -30% to -49%
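Secreted IL-1B measured by AlphaLISA bead assay after 16 h compound exposure of THP-1 cells; compounds (final up to 57.5 uM) added 1 h before LPS (250 ng/mL) and ATP (1.25 mM) stimulation; lower signal means less secretion.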
DT40 TDP1 CPT = DT40-hTDP1 cell growth loss with CPT | chicken DT40 Tdp1-/-;hTDP1 cells + 20 nM CPT, ATP luminescence, 48 h | Potency, µM (series often up to 46.2 µM), inactives show at the top dose activity change, negative = growth inhibition, most hits filed as inhibitors | 420,000 compounds, 12% hits; also: potency is read from the fitted curve at half-maximal effect; nearly all actives have a fitted effect of over 55% in size
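Cell growth measured by CellTiter-Glo luminescence after a minimum 48 h, 37 C compound exposure with 20 nM CPT in Tdp1-knockout DT40 cells stably expressing hTDP1, seeded 400/well; qHTS titration format.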
HT1080-NT tox = kills 2HG-producing HT-1080-NT fibrosarcoma cells. HT-1080-NT fibrosarcoma viability, CellTiter-Glo ATP luminescence, 48 h. Potency, µM (doses to about 46.1 µM), for the others: at the top dose activity, negative = less viability, hits mostly cytotoxic. 360,000 compounds, 1.6% hits;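 also: NT is the 2HG producing partner of a matched IDH1 knockdown line; potency is read from the fitted curve at half-maximal effect; 0% = DMSO-treated cells and -100% = media-only wells without cells; nearly all actives have a fitted effect of over 55% in size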
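Fibrosarcoma NT cells, 750 per well in 5% FBS RPMI, were exposed to compound for 48 hours. Viability: CellTiter-Glo luminescence.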
DT40 TDP1 no CPT = qHTS for Inhibitors of human tyrosyl-DNA phosphodiesterase 1 (TDP1): qHTS in cells in absence of CPT; Potency, µM (titrated, usually from 46.2 µM), without a hit: at the highest dose activity change, negative = growth inhibition, actives largely listed as inhibitors; 420,000 compounds, 15% hits; DT40 Tdp1-/- hTDP1 cells, no CPT, ATP luminescence, 48 h; also: potency is read from the fitted curve at half-maximal effect; nearly all actives have a fitted effect of over 55% in size
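Growth of hTDP1-complemented DT40 Tdp1-knockout cells is measured by ATP luminescence after at least 48 hr compound exposure at 37 °C, with DMSO substituting for the 20 nM CPT used in the parallel screen.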
12-LOX inh = ALOX12 (human) lipoxygenase inhibition; purified 12hLO, xylenol orange hydroperoxide absorbance; 580,000 compounds, 1.1% hits; Potency, µM (top dose mostly 108 µM), without a hit: at the top dose activity change, negative = inhibition, most hits filed as inhibitors; also: potency is read from the fitted curve at half-maximal effect
Target sequence (P18054 whole entry, looked up): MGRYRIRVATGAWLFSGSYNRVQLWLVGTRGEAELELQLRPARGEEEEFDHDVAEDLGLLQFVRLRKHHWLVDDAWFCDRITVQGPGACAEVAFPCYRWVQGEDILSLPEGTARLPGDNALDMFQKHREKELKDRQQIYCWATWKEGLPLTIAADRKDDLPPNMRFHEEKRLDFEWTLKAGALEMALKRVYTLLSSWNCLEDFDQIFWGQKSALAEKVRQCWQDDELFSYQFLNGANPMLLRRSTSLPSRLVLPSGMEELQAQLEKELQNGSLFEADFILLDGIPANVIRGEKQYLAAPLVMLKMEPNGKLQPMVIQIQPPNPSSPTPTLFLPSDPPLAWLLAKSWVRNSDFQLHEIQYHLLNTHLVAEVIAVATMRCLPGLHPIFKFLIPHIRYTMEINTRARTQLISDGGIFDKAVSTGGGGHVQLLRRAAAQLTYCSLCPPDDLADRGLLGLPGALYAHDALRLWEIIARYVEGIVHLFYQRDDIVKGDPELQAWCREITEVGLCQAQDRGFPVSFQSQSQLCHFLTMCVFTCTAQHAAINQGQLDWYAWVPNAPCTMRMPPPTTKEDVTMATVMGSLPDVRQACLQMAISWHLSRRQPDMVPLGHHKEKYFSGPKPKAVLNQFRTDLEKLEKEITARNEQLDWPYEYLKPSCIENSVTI
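Purified human 12hLO at 150 nM in 25 mM Hepes, 0.01% Triton X-100, pH 7.0, preincubated 15 min at room temperature with compound. Reaction started with 40 uM arachidonic acid, 30 min at room temperature. Hydroperoxide measured by Fe-xylenol orange, 573/405 nm absorbance ratio.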
HT1080 IDH1KD tx = HT-1080 IDH1 knockdown cell toxicity (counter line); HT-1080 IDH1 knockdown viability, ATP luminescence, 48 h; Potency, µM (series often up to 46.1 µM), inactives show top-dose activity, negative = toxicity, hits mostly cytotoxic; 360,000 compounds, 2% hits; AID 686971;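 also: potency is read from the fitted curve at half-maximal effect; 0% = DMSO wells and -100% = cell-free medium wells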
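Luminescent ATP read-out (CellTiter-Glo, 10 min at room temperature) after 48 h compound exposure at 37 °C gave viability of IDH1-knockdown HT-1080 cells. Activity was normalised to DMSO and cell-free wells, then fitted as concentration-response curves.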
Numbers without * were called inactive; u = inconclusive; x = no result given; [ ] = dose if it differs, or a comment. The sample as a whole holds a higher share of hits than the screen did. Unless noted, calls follow the shape of the dose curve; as a rule, active = well fitted curve in the direction sought with a large enough effect; inconclusive = small, poorly fitted or top-dose-only effect, or another doubt; inactive = no such curve, though single readings can be large; an effect the other way counts as inactive or inconclusive. Unless noted, % is scaled to controls: 0 for no effect and ±100 for the full control effect.

SMILES | IL-1B inflam inh | DT40 TDP1 CPT | HT1080-NT tox | DT40 TDP1 no CPT | 12-LOX inh | HT1080 IDH1KD tx
Nc1c(C(=O)N/N=C/c2cccnc2)cnn1-c1ccccc1 | 62 | -12% | 0% | -12% | -2% | -2%
Cc1c(NC(=O)C(C)(C)Oc2ccc(Cl)cc2)cccc1-c1nc2ncccc2o1 | x | 16µM* | x | 23µM* | -19% | x
CCOc1ccc(NC(=O)C2Cn3cccc3C(=O)N2)cc1 (stereo not drawn) | x | x | x | x | 16% | x
O=C(NN1C(=O)NC2(CCCCC2)C1=O)c1ccc(-c2ccc([N+](=O)[O-])cc2)o1 | -7 | 21µM* | -2% | 21µM* | u | -8%
COc1ccc(-n2c(C)cc(/C=C3/SC(=S)N(C)C3=O)c2C)cc1 | -7 | 21µM* | -2% | 18µM* | 1% | -2%
CCOC(=O)N1CCN(C(=O)c2cc3sccc3n2Cc2ccccc2F)CC1 | x | x | x | x | 3% | x
Cc1noc(-c2ccn3c(CNC(=O)c4ccc5ccccc5n4)nnc3c2)n1 | x | x | x | x | -22% | x
CCOc1ccc2nc(/N=C/c3c(C)[nH]n(-c4ccccc4)c3=O)sc2c1 | 0 | u | 0% | u | 15% | -1%
O=S(=O)(NCC1CN(Cc2ccccc2)CCO1)c1cccc(F)c1 (stereo not drawn) | x | x | x | x | 20% | x
CCOC(=O)C1=C(C)NC2=C(C(=O)c3ccccc32)C1c1ccc([N+](=O)[O-])o1 (stereo not drawn) | -66* | 23µM* | -27% | 16µM* | 28µM* | -5%
COc1ccc(-c2cc(C(=O)Nc3c(C(=O)c4ccc(C)c(F)c4)oc4ccccc34)no2)cc1 | x | -9% | x | -13% | -17% | x
O=C(CC1CCCC1)N[C@H](C(=O)N1CCC[C@H]1C(=O)NC1CCCC1)C1CCCCC1 | x | x | x | x | 4% | x
CC(C)(C)OC(=O)N1CCC(c2c(C(=O)NC3CCN(Cc4ccccc4)CC3)cnn2-c2ccc(F)cc2F)CC1 | x | 12µM* | x | 8.2µM* | u | x
Cc1cc(C)c(S(=O)(=O)NCc2ccc3c(c2)cc(C)n3C)c(C)c1 | 36 | u | -4% | 23µM* | 14% | -3%
O=C1NC[C@H](CC2CCCCC2)N(CCc2cccc3ccccc23)C1=O | -19 | u | -4% | 16µM* | -9% | -3%
COc1ccc(CCC(C)NCCc2ccc(Cl)cc2Cl)cc1 (stereo not drawn) | -51* | u | u | 23µM* | u | u
O=C(C[C@@H]1C/C=C\C[C@H](NC(=O)OCC2c3ccccc3-c3ccccc32)C(=O)OC[C@@H]2CCCN2C1=O)N[C@H](CO)Cc1ccccc1 | 28 | 7.3µM* | 3% | 10µM* | -7% | 12%
Cc1ccccc1N(C(=O)c1snc(C(N)=O)c1N)C(C(=O)NCC1CCCO1)c1ccc(F)cc1 (stereo not drawn) | 19 | 15µM* | -13% | 10µM* | 6% | -6%
Cc1ccc(C(=O)CC(=O)c2cccc(F)c2)c(O)c1 | 62 | 7.3µM* | u | 6.5µM* | 9% | u
COc1cc(NS(=O)(=O)c2ccc(C)cc2)c2ncccc2c1 | 54 | 0.82µM* | -30% | 1.2µM* | x | u
C[C@]1(CO)[C@H]2Cc3sc(NC(=O)c4cccs4)nc3[C@@H](CC(=O)O)[C@]2(C)CC[C@H]1O | x | x | x | x | -1% | x
CCc1ccccc1Oc1cnn(-c2ccc(C(F)(F)F)cn2)c(=O)c1Cl | x | x | x | x | 6% | x
CCn1cc(C(=O)NCCCN2CCN(C)CC2)c(=O)c2cc(S(=O)(=O)N3CCc4ccccc4C3)ccc21 | -13 | -14% | 6% | -4% | -10% | -4%
CCC(CC)C(=O)NCCc1c[nH]c2ccc(C)cc12 | x | x | x | x | -2% | x
CCC(C)NC(=O)CCc1cccnc1 (stereo not drawn) | x | x | x | x | -3% | x
SMILES | IL-1B inflam inh | DT40 TDP1 CPT | HT1080-NT tox | DT40 TDP1 no CPT | 12-LOX inh | HT1080 IDH1KD tx
O=C(Nc1ccccc1N1CCOCC1)c1cccc2ccccc12 | -23 | u | 1% | -18% | -3% | 0%
C[C@@]1(O)CCN(C(=O)c2ccc(-c3noc(C4CC4)n3)cc2)C[C@@H]1O | x | x | x | x | 32% | x
CC1CCN(C(=O)CSc2nc(-c3ccccc3)no2)CC1 | x | -16% | x | -25% | -12% | x
CC(C)NC(=O)C1(C)CCCN1C/C=C/c1ccccc1 (stereo not drawn) | 37 | 21µM* | 17% | 23µM* | u | -3%
Cc1cccc(C(C)C)c1NC(=O)c1ccc2c(c1)CCN2S(C)(=O)=O | x | u | x | u | -25% | x
COc1cccc(-c2oc3c(c2C#CCCO)C(O)CCC3)c1 (stereo not drawn) | 3 | -8% | 4% | -15% | 0% | 1%
CC(C)c1nc2c(c(-c3ccc(O)cc3)n1)CN(Cc1ccc(OC(F)(F)F)cc1)CC2 | x | x | x | x | 38% | x
Clc1ccc2[nH]c3c(N4CCC5(CC4)OCCO5)ncnc3c2c1 | u | 23µM* | 16µM* | 18µM* | x | 8.2µM*
CCOC(=O)Cc1csc(NC(=O)COc2ccccc2)n1 | 6 | -17% | 10µM* | -8% | -1% | -6%
O=C1/C(=C/c2ccccc2[N+](=O)[O-])COc2ccccc21 | -104* | 2.6µM* | 8.2µM* | u | -10% | 18µM*
O=C(c1ccccc1F)N1c2nc(-c3ccco3)nn2C2(CCCCC2)[C@@H]2CCCC[C@@H]21 | x | u | x | 18µM* | -27% | x
CN(C)C(CNC(=O)C1CCN(S(=O)(=O)c2ccc(Cl)cc2)CC1)c1ccccc1 (stereo not drawn) | -16 | 5% | -22% | -27% | 59% | -5%
CC(C1SC(=S)NC1=O)C1SC(=S)NC1=O (stereo not drawn) | -22 | -25% | -5% | -25% | 13µM* | -3%
O=C(NC1CCCCCC1)C1CCN(C(=O)N2CCOc3ccc(Cl)cc32)CC1 | x | 26µM* | x | u | -15% | x
COC(CNC(=O)Cc1c(C)nc2c(-c3ccccc3)c(C)nn2c1C)OC | -8 | 0% | 12% | -30% | -29% | 13%
Cc1ccc2c(c1)S/C(=C\c1cccc[n+]1C)N2CCO | 17 | 1.2µM* | -3% | 1.6µM* | 0% | 16µM*
Cc1[nH]cnc1CN1CCCC(c2[nH]ncc2Cc2ccccc2)C1 (stereo not drawn) | x | x | x | x | 118% | x
CCNC(=O)NC[C@@H]1C=C(C)[C@H](CC(=O)N2CCN(C(C)=O)CC2)C[C@H]1C(C)C | x | x | x | x | 10%[176 µM] | x
C[C@H]1CN=C(N(C)C)N1CCC1CCCC1 | -12 | u | 1% | u | 10% | -8%
